The values below come from ChEMBL document CHEMBL2218924, “A broad activity screen in support of a chemogenomic map for kinase signalling research and drug discovery” (Biochem J, 2013).

The target of experiment [1] is Ribosomal protein S6 kinase alpha-1 (Homo sapiens) (UniProt Q15418). Particulars: at 1 µM.
Experiment [2] has the same target. Conditions: at 10 µM.
Experiment [3] deals with Ribosomal protein S6 kinase alpha-3 (Homo sapiens) (UniProt P51812). Particulars: at 1 µM.
For experiment [4] the target is unchanged. Conditions: at 10 µM.
The target of experiment [5] is Ribosomal protein S6 kinase alpha-2 (Homo sapiens) (UniProt Q15349). Particulars: at 1 µM.
Sequence of Ribosomal protein S6 kinase alpha-2 (Homo sapiens) (Q15349 whole entry): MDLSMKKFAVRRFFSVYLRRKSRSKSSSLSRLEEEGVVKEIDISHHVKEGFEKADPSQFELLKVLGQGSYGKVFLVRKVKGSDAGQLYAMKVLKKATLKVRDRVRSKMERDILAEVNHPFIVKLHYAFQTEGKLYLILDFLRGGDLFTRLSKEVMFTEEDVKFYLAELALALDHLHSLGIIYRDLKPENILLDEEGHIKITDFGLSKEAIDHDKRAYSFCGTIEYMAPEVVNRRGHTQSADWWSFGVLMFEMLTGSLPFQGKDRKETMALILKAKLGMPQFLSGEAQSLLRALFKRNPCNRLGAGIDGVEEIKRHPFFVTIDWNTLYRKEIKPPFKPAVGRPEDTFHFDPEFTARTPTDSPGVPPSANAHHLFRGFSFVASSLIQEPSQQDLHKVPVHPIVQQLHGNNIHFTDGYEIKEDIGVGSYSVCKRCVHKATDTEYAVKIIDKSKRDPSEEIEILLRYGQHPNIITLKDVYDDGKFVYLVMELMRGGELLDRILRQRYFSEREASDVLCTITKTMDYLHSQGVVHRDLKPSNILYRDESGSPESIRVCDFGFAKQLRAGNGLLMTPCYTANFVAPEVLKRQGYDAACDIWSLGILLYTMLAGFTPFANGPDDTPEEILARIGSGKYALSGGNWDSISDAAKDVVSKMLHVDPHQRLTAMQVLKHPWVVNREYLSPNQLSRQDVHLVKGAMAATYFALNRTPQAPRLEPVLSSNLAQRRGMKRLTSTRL
The target is the same in experiment [6]. Conditions: at 10 µM.
Experiment [7] concerns the target Ribosomal protein S6 kinase alpha-6 (Homo sapiens) (UniProt Q9UK32). Particulars: at 1 µM.
The target is the same in experiment [8]. Particulars: at 10 µM.
Experiment [9] has as its target Mitogen-activated protein kinase 14 (Homo sapiens) (UniProt Q16539). Particulars: at 1 µM.
For experiment [10] the target is unchanged. Conditions: at 10 µM.

The structures appear in SMILES notation.

Sequence of Ribosomal protein S6 kinase alpha-6 (Homo sapiens) (Q9UK32 whole entry): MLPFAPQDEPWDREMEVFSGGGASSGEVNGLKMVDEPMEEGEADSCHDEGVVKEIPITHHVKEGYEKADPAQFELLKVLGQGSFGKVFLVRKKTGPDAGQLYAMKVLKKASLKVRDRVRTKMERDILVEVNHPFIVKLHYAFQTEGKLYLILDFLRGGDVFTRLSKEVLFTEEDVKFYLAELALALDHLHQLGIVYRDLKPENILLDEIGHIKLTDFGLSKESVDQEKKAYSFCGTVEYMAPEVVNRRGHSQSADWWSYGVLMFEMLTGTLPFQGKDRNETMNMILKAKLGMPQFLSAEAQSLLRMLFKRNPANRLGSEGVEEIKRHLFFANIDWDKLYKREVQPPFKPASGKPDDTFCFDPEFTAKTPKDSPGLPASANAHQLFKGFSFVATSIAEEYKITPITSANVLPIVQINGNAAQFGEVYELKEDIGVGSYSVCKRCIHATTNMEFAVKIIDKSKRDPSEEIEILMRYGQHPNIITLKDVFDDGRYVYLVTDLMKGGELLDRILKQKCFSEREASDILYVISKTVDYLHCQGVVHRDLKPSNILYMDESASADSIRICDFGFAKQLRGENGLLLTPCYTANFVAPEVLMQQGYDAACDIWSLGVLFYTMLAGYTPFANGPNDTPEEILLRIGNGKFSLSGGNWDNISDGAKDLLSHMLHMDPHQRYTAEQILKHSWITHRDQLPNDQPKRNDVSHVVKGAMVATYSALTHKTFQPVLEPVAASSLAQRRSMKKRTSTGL
Sequence of Ribosomal protein S6 kinase alpha-3 (Homo sapiens) (P51812 whole entry): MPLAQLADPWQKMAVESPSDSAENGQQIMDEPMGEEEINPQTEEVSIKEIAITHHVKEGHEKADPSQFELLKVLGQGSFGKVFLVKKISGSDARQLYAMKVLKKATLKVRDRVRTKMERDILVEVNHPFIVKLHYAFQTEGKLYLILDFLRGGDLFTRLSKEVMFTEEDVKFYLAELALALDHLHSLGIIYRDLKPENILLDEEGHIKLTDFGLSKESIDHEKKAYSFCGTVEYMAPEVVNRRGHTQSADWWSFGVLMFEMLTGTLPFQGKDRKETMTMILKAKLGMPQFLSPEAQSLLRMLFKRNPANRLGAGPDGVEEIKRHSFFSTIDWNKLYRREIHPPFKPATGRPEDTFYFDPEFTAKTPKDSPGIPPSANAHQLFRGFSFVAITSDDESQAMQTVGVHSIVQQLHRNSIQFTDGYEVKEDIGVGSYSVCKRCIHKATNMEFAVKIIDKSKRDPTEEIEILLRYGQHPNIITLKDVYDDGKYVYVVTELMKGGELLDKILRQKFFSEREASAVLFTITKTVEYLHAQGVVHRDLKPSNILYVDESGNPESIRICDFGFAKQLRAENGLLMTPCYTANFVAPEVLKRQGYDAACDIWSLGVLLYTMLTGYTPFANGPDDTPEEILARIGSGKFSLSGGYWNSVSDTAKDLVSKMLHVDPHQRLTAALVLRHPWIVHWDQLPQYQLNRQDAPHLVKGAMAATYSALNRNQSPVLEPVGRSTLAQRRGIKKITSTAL
Sequence of Ribosomal protein S6 kinase alpha-1 (Homo sapiens) (Q15418 whole entry): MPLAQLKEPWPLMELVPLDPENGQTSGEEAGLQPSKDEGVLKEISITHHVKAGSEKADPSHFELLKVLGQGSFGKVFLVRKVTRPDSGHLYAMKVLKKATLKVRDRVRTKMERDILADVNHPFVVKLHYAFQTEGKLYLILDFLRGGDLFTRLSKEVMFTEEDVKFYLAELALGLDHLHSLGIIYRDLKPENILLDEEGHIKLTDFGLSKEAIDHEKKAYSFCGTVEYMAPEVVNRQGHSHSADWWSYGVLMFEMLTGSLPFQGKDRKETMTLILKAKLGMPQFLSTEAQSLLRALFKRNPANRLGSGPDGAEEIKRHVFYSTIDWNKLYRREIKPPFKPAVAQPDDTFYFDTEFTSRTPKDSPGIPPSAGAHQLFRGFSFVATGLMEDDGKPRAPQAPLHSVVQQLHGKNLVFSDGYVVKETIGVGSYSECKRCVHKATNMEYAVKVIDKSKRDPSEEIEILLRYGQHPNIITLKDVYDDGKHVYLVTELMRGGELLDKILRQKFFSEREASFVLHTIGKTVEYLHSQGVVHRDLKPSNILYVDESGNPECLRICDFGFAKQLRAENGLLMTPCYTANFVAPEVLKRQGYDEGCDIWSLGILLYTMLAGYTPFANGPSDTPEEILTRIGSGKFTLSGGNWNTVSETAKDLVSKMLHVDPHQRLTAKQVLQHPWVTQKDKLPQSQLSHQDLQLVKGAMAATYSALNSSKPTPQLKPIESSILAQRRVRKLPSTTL
Sequence of Mitogen-activated protein kinase 14 (Homo sapiens) (Q16539 whole entry): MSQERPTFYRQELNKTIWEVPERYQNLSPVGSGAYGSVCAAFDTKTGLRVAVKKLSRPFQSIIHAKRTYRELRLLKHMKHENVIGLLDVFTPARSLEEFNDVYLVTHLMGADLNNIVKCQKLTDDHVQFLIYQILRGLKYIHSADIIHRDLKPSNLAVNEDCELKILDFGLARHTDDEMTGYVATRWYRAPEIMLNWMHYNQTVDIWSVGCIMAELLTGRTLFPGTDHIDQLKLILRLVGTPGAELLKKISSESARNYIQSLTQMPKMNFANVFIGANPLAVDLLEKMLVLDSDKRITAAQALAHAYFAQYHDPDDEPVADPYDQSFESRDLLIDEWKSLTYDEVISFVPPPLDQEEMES

Consider `N#C/C(=C(\N)Sc1ccc(N)cc1)c1ccccc1C(F)(F)F`, for which the residual activity in experiment [1] stood at 40%; in [2], 42%; in experiment [3], 28%; in experiment [4], 15%; in experiment [5], 53%; in experiment [6], 48%. The residual activity in experiment [7] came out at 103%; in experiment [8] it was 104%; in experiment [9] it was 87%; in experiment [10] it was 82%.

For `c1ccc2c(-c3ccncc3)c[nH]c2c1`, the residual activity in [2] was found to be 67%; in experiment [3], 72%; in experiment [4], 43%; in [5], 98%; in experiment [6] it was 48%; in experiment [7] it was 89%. In addition, the residual activity in [8] worked out at 107%; in experiment [9], 77%; in [10], 54%.

With `Cn1cnc2cc3c(Nc4cccc(Br)c4)ncnc3cc21`, the residual activity in [1] came out at 97%; in experiment [2] it was 92%; in experiment [3] it was 108%; in experiment [4], 93%; in experiment [5], 101%; in experiment [6] it was 70%. The residual activity stood at 115% in [7], 68% in experiment [8], 64% in [9] and 25% in experiment [10].

In the case of `O=c1c2ccccc2[nH]c(=S)n1CCN1CCC(=C(c2ccc(F)cc2)c2ccc(F)cc2)CC1`, the residual activity in experiment [1] amounted to 113%; in experiment [2], 61%; in experiment [3], 79%; in [4], 50%; in [5] it was 119%; in experiment [6], 100%. The residual activity in [7] was found to be 114%; in experiment [8] it was 91%; in [9], 97%; in [10], 104%.

On to `COc1cc2ncnc(Nc3ccc(NC(=O)c4ccccc4)cc3)c2cc1OC`, for which the residual activity in experiment [2] stood at 75%; in [3], 67%; in experiment [4], 40%; in experiment [5], 109%; in experiment [6], 69%; in [7], 104%. Further, the residual activity in experiment [8] was determined as 109%.

Consider `c1ccc(-c2n[nH]cc2-c2ccnc3ccccc23)nc1`, for which the residual activity in experiment [3] turned out to be 60%; in experiment [4] it was 62%; in experiment [5], 108%; in [6] it was 95%; in [9], 49%; in [10], 15%.

On to `CCN(CC)C(=O)c1ccc(Nc2nc(OCC3CCCCC3)c3nc[nH]c3n2)cc1`, for which the residual activity in experiment [1] was found to be 58%; in experiment [2], 7%; in experiment [3], 30%; in [4], 1%; in [5], 18%; in experiment [6], 2%. In addition, the figures for the residual activity in experiment [7], in experiment [8] and in experiment [10] were 28%, 7% and 70%, respectively.

Take `Cc1cccc(-c2[nH]c(C(C)(C)C)nc2-c2ccc3c(c2)OCO3)n1`: the residual activity turned out to be 67% in experiment [3]; 47% in experiment [4]; 101% in experiment [5]; 97% in experiment [6]; 49% in experiment [9]; 16% in experiment [10].

In the case of `O=C1Nc2cc(Br)ccc2/C1=C1/Nc2ccccc2/C1=N\O`, the residual activity in [1] worked out at 72%; in experiment [2] it was 73%; in experiment [3], 24%; in experiment [4], 6%; in [5] it was 17%; in [6], 28%. For the same compound, the residual activity was determined as 38% in [7], 24% in experiment [8], 85% in experiment [9] and 83% in experiment [10].

Regarding `Cc1cncc2cccc(S(=O)(=O)N3CCCN(C(=O)CN)C[C@H]3C)c12`, the residual activity was found to be 60% in experiment [3]; 23% in experiment [4]; 90% in experiment [7]; 66% in experiment [8]; 74% in experiment [9]; 81% in experiment [10].

With `C[C@@H](N)[C@H]1CC[C@H](C(=O)Nc2ccncc2)CC1`, the residual activity in experiment [2] turned out to be 48%; in experiment [5], 62%; in experiment [6], 11%; in experiment [7], 110%; in experiment [8], 60%; in experiment [9], 106%. Moreover, the residual activity in [10] stood at 107%.

Regarding `CCC(=O)Nc1ccc2ncnc(Nc3cccc(Br)c3)c2c1`, the residual activity in experiment [1] stood at 119%; in experiment [2] it was 84%; in experiment [3] it was 120%; in experiment [4] it was 91%; in experiment [5] it was 99%; in experiment [6], 71%. Also, the residual activity in [7] worked out at 124%; in experiment [8] it was 82%; in experiment [9], 78%; in [10], 50%.

In the case of `COc1cc2ncc(-c3ccccc3)nc2cc1OC`, the residual activity in experiment [3] turned out to be 54%; in experiment [4], 25%; in [5] it was 100%; in experiment [6] it was 68%; in experiment [7], 92%; in [8], 94%. Also, the residual activity in [9] is 92%; in experiment [10], 88%.

As for `CNc1cc2c(Nc3cccc(Br)c3)ncnc2cn1`, the residual activity in [1] stood at 115%; in [2] it was 59%; in experiment [3] it was 110%; in experiment [4], 71%; in experiment [5], 87%; in experiment [6], 38%. In addition, the residual activity in experiment [7] was 101%; in [8], 74%; in experiment [9], 83%; in experiment [10], 77%.

Consider `O=C1NC(=O)/C(=C\c2ccc3nccnc3c2)S1`, for which the residual activity was 112% in experiment [1]; 83% in experiment [2]; 61% in [3]; 35% in [4]; 114% in [5]; 78% in experiment [6]. Moreover, the residual activity in [7] came to 101%; in experiment [8] it was 99%; in [9] it was 82%; in [10], 91%.

As to `CC(=O)c1ccc(N2CCOCC2)cc1O`, the residual activity in experiment [2] came to 110%; in experiment [3] it was 64%; in [4], 56%; in [5], 105%; in [6], 107%; in [7], 128%. Further, in experiment [8], the residual activity worked out at 102%.

`Nc1nc(Nc2ccc(S(N)(=O)=O)cc2)nn1C(=S)Nc1c(F)cccc1F`: the residual activity was 4% in experiment [1]; 3% in experiment [2]; 0% in experiment [3]; -1% in [4]; 0% in experiment [5]; -1% in [6]. The residual activity in experiment [7] is -2%; in experiment [8], -2%; in experiment [9] it was 88%; in experiment [10], 53%.

With `N#CC(C#N)=C(N)/C(C#N)=C/c1ccc(O)cc1`, the residual activity in experiment [1] amounted to 94%; in experiment [2], 78%; in [3], 49%; in [4] it was 27%; in [7], 94%; in experiment [9], 78%. The residual activity in experiment [10] came out at 55%.

On to `CC#CC(=O)Nc1cc2c(Nc3ccc(F)c(Cl)c3)ncnc2cn1`, for which the residual activity worked out at 113% in [1]; 101% in experiment [2]; 104% in experiment [3]; 107% in [4]; 99% in experiment [5]; 96% in experiment [6]. The residual activity in [7] is 116%; in experiment [8] it was 105%; in experiment [9] it was 91%; in experiment [10] it was 98%.
